Hits are enriched below; roughly 12% of the tested compounds scored in any of these assays.
RORgamma inh: qHTS for inhibitors of ROR gamma transcriptional activity | hit rate 5.4% among 310,000 | Drosophila S2 Gal4-RORgamma UAS-luciferase reporter, 20 h | Potency, µM (top dose mostly 53.6 µM), for the others: at the highest dose activity change, negative = inhibition, usual class: inhibitors | Nuclear receptor ROR-gamma (Mus musculus), P51450; further: nearly all actives have a fitted effect of over 60% in size
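Luminescence from a UAS-regulated Photinus luciferase reporter in stably transfected Drosophila Schneider cells is measured; decreased signal marks ROR gamma inhibition. Fusion expression is induced by 700 uM copper sulfate for 20 hr.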
PLK1 PBD inh: qHTS for Inhibitors of PLK1-PDB (polo-like kinase 1 - polo-box domain): Primary Screen | hit rate 2.8% among 360,000 | Potency, µM, inactives show max response, negative = inhibition, usual class: inhibitors | AID 720504, 2013 | Serine/threonine-protein kinase PLK1 (Homo sapiens), P53350 | Plk1 PBD binding of FITC phosphopeptide, fluorescence polarization; further: series mostly up to about 57 µM; nearly all actives have a fitted effect of over 65% in size
Gal4-VP16 FLuc: VP16 counterscreen qHTS for inhibitors of ROR gamma transcriptional activity; Drosophila S2 Gal4-VP16 UAS-luciferase, luminescence, 20 h; Potency, µM (series often up to 53.6 µM), for the others: at the highest dose activity, negative = inhibition, most hits filed as inhibitors; hit rate 3.5% among 310,000;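 further: Gal4-VP16 expression switched on by copper sulfate through the metallothionein promoter; nearly all actives have a fitted effect of over 50% in size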
ALDH1A1 inh: qHTS Assay for Inhibitors of Aldehyde Dehydrogenase 1 (ALDH1A1) | Aldehyde dehydrogenase 1A1 (Homo sapiens), P00352 | Potency, µM (doses to about 75.3 µM), inactives show top-dose activity, negative = inhibition, hits mostly inhibitors | hit rate 7.3% among 220,000 | Purified ALDH1A1, NADH fluorescence, propionaldehyde substrate; active means well fitted inhibition curve with a large enough effect, not every such curve was filed as active; inconclusive means small, poorly fitted or top-dose-only effect, or another doubt; inactive means no such curve, though single readings can be large or run the other way;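 further: plate controls were no enzyme wells and a reference inhibitor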
Target sequence (P00352 whole entry, looked up): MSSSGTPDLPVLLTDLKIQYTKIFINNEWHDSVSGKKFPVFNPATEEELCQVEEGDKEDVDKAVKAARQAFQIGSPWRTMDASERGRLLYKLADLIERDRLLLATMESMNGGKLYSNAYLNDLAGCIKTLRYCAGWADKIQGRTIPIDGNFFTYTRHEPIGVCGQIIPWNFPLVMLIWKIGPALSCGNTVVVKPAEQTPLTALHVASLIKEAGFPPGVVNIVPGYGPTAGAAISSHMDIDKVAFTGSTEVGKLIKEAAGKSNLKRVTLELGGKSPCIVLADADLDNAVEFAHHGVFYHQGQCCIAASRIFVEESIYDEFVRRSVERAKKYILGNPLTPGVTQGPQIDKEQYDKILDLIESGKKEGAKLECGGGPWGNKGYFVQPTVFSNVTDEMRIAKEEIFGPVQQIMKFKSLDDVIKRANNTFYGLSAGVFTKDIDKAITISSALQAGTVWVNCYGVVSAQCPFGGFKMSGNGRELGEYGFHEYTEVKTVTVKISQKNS
Sfp inh: qHTS Assay for Inhibitors of Bacillus subtilis Sfp phosphopantetheinyl transferase (PPTase); hit rate 3.5% among 310,000; AID 1490, 2009; Potency, µM, for inactives: largest response in the series, negative = inhibition, usual class: inhibitors; Biochemical Sfp PPTase activity, qHTS;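 further: the enzyme is Sfp with the accession as filed and its product quenches rhodamine fluorescence; 0% = enzyme reaction without inhibitor and -100% = no enzyme wells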
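Buffer: 50 mM Hepes-Na pH 7.6, 10 mM MgCl2, 0.01% Nonidet P-40, 0.01% BSA. Enzyme 15 nM, pre-exposed to compound 15 min; substrates then added and fluorescence change tracked over 30 min.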
Active calls of the source: *; ? = inconclusive; . = no result given; [ ] = another dose, or the depositor's remark. Unless noted, the call rests on the fitted dose curve; in most records, active means well fitted curve in the direction sought with a large enough effect; inconclusive means small, poorly fitted or top-dose-only effect, or another doubt; inactive means no such curve, though single readings can be large; an effect the other way counts as inactive or inconclusive. Unless noted, on the % scale 0 is the no-effect control and ±100 the full control effect; potency means the concentration at half of the fitted maximal effect.

SMILES | RORgamma inh | PLK1 PBD inh | Gal4-VP16 FLuc | ALDH1A1 inh | Sfp inh
COc1ccc(S(=O)(=O)CCC(=O)Nc2cc(C)ccc2OC)cc1 | 3.6% | -10.9% | -10.6% | 25.1µM* | 50.1µM*
Cc1ccc(Cl)cc1N1CCN(C(=O)CCS(=O)(=O)c2cccc3nonc23)CC1 | ? | -13.1% | -25.0% | 22.4µM* | 9.0%
CCN1CCN(CC(=O)Nc2cc(S(=O)(=O)N3CCCCC3)ccc2Cl)CC1 | . | -5.1% | . | . | .
O=C(Cn1nnc(-c2ccccc2NC(=O)c2ccccc2)n1)Nc1ccc2c(c1)OCCO2 | -19.3% | 4.4% | -25.3% | ? | -17.6%
CCOC(=O)c1cnc(-n2nc(C)cc2C)nc1N1CCOCC1 | 10.0% | -1.0% | 11.2µM* | 0.7% | -21.5%
FC(F)(F)c1nc(N2CCCC2)ncc1-c1nnnn1-c1ccc(Cl)cc1 | -40.4% | -4.4% | 15.8µM* | -12.2% | -7.6%
O=[N+]([O-])c1ccc(N/N=C/c2sc(N3CCOCC3)nc2-c2ccccc2)c(S(=O)(=O)Nc2ccc(Cl)cc2)c1 | ? | 16.1% | 3.16µM* | -3.9% | -14.0%
O=[N+]([O-])c1ccccc1/C=N/n1c(C(F)(F)F)n[nH]c1=S | -20.5% | 26.7µM* | 5.1% | ? | 22.4µM*
Cn1c(-c2ccc3c(c2)OCO3)cnc1NC(=O)CCC(=O)NCCc1ccccc1 | 3.16µM* | -2.4% | 5.62µM* | 1.5% | -3.4%
COc1ccccc1C(c1nnnn1C(C)(C)C)N1CCN(C(=O)c2ccco2)CC1 (centres undefined) | -3.0% | -19.5% | -4.2% | 25.1µM* | 4.8%
O=C(Cc1ccccc1)Nc1nc2ccccc2s1 | 33.2% | -16.9% | ? | -1.9% | 1.9%
O=C(c1csnn1)N1CCC2(CC1)CCN(c1ccccn1)CC2 | 25.6% | . | -10.6% | ? | 3.8%
CCOC(=O)[C@]12CCCC=C1N(Cc1cccc3ccccc13)C(=O)[C@H](CC(=O)N1CCSCC1)C2 | . | -1.1% | . | . | .
Oc1ccc(Br)cc1/C=N/NC(=S)NCCc1ccccc1 | 15.8µM* | -29.2% | 15.8µM* | . | -8.0%
CN=C(NC#N)Nc1ccc(C2=NNC(=O)C[C@@H]2C)cc1 | -0.5% | . | -8.7% | ? | 5.4%
Nc1ccn([C@@H]2O[C@H](C(=O)NCc3ccc4c(c3)OCO4)[C@@H](O)[C@H]2O)c(=O)n1 | . | -0.4% | . | . | .
Cc1nnc(NC(=O)c2oc3ccccc3c2C)s1 | ? | -3.7% | ? | . | 2.0%
NS(=O)(=O)c1ccc(NS(=O)(=O)c2ccc(NC(=S)Nc3ccccc3)cc2)cc1 | -26.0% | -20.5% | 4.7% | ? | -24.2%
CN1CCN(C(=S)c2cn(CCOc3ccccc3F)c3ccccc23)CC1 | 14.1µM* | ? | -7.5% | 9.8% | 14.0%
CCOc1ccc(C(=O)Nc2cc(C)on2)cc1 | ? | -14.9% | ? | 17.0% | 12.2%
CC(=O)OCC1OC(n2c(Br)nc3c(=O)[nH]c(N)nc32)C(OC(C)=O)C1OC(C)=O (centres undefined) | -3.6% | . | -1.7% | 16.3% | -0.5%
COc1cc(OC)cc(C2=Cc3ccccc3C(CC(=O)c3ccco3)N2c2ccc(-c3cncnc3)cc2)c1 (centres undefined) | . | -6.8% | . | . | .
CCOC(=O)c1sc(NC(=O)CSc2nnc(-c3ccco3)n2CC)c(C(=O)OCC)c1C | 29.7% | -16.0% | 1.9% | ? | 25.1µM*
CC(=O)N1CCN(c2ccc(NCc3ccc(C)s3)cc2)CC1 | ? | -1.4% | 14.1% | 25.1µM* | 50.1µM*
Cc1ccc(-c2cc(C(=O)N3CCc4ccccc4C3)[nH]n2)cc1C | 1µM* | -9.3% | -4.0% | . | 10.5%
SMILES | RORgamma inh | PLK1 PBD inh | Gal4-VP16 FLuc | ALDH1A1 inh | Sfp inh
COc1ccc2nc(NC(=O)c3cccc(-c4cc5ccccc5oc4=O)c3)sc2c1 | 10µM* | -9.7% | 10µM* | ? | ?
O=[N+]([O-])c1ccc(Cl)c(/C=N/n2c(C3CCCCC3)n[nH]c2=S)c1 | -34.5% | -27.9% | -5.4% | ? | 7.3%
Cn1c(N)c(C#N)c2c(c1=S)CSC(C)(C)C2 | -3.6%[10 µM] | -26.7% | 1.4% | ? | 79.4µM*
CCOC(=O)Cn1cc(/C=C/[N+](=O)[O-])c2ccccc21 | ? | ? | 12.6µM* | ? | -26.2%
O=C(NCCc1ccccc1)NC1CCCCC1 | ? | 3.7% | ? | 15.7% | 13.1%
O=C(NC(=S)Nc1ccc(Br)cn1)c1cncc(Br)c1 | 0.501µM* | -1.4% | -3.6% | -1.9% | -0.5%

From PubChem
